Survival data for 62 compounds are collected here from PubChem BioAssay AID463173 (ICCB-Longwood Screening Facility, Harvard Medical School, 2010).

About 4,300 (8.3%) of roughly 52,000 compounds were called active. Cut-off read from the data, not from the text of the source: active = survival mostly below about 52% (no sharp cut-off); inactive = mostly above about 56%. Only a selection was taken, and actives are over-represented in it overall.

The subject of this experiment is DeltatarO mutant. Description: S. aureus survival, RN4220 and DeltatarO strains – OD600, teichoic acid synthesis inhibitors, primary screen (AID 463173). The settings on record: S. aureus RN4220 wild type/DeltatarO growth, OD600, 18 h, hits give low values, screened at 18.75 µg/mL (by protocol).
Consider `O=C(Nc1cccc(-c2nc3ncccc3o2)c1)c1ccc(-c2cccc(Cl)c2Cl)o1`, for which the survival was 79% (inactive).
Under `CCC(=O)Nc1ccc2nc(SCc3ccccc3)sc2c1` stands 76% (inactive).
`CCOC(=O)c1c(S(=O)(=O)NCC(=O)N2CCN(c3cc(C)ccc3C)CC2)c(C)n(C)c1C`: the survival is 71% (inactive).
`Cn1c(=O)n(C)c2cc(S(=O)(=O)Nc3ccccc3C(=O)O)ccc21`: the survival is 105% (inactive).
Under `Cc1ccccc1C(=O)NCC(c1cccnc1)N1CCc2ccccc21` (configuration not stated) stands 44% (active); under `Cc1cc(C)cc(NS(=O)(=O)c2ccc3[nH]cc(C(=O)NC4CCCCC4)c(=O)c3c2)c1`, 17% (active); under `CCC(=O)N1c2ccccc2CC1C(=O)NCc1ccc(OC(C)C)cc1` (configuration not stated), 97% (inactive).
Turning to `CS(=O)(=O)c1ccc2nc(NC(=O)c3ccccc3)sc2c1`, the survival is 81% (inactive).
As for `Cc1cc2c(cc1S(=O)(=O)NCc1ccccc1)OCC(=O)N2`, the figure is 91% (inactive).
Under `CCc1ccc(NS(=O)(=O)c2ccc3[nH]cc(C(=O)NCc4ccc(C)cc4)c(=O)c3c2)cc1` stands 65% (inactive).
On to `Cc1c(Cl)cccc1Nc1nn2c(=O)c3ccccc3nc2s1`, for which the survival was 73% (inactive).
Under `CCOCCc1nn2c(=O)cc(COC(=O)c3ccc(NC(=O)C(C)(C)C)cc3)nc2s1` stands 83% (inactive).
Turning to `CC1(C)Oc2ccc(C(=O)Nc3ccccc3)cc2N(CC(=O)N2CCCC2)C1=O`, the survival is 103% (inactive).
As to `CCOC(=O)c1noc2ncn(CC(=O)O)c(=O)c12`, the survival was 54% (inactive).
Under `COc1ccc(-c2noc(-c3ccc(NCCc4ccccc4)c([N+](=O)[O-])c3)n2)cc1` stands 42% (active).
As for `COc1ccc(Cn2c(CNC(=O)Cc3cccc([N+](=O)[O-])c3)nc3cccnc32)cc1`, the survival is -5% (active).
As for `COc1cc(NC(=O)c2noc3c2CCc2ccccc2-3)cc(OC)c1OC`, the figure is 88% (inactive); as for `Cc1ccc(S(=O)(=O)c2nc(-c3cccc(Br)c3)oc2N2CCCCCC2)cc1`, 45% (active).
As for `Cc1cccc(NC(=O)c2c(C)oc3ncn(CC(C)C)c(=O)c23)n1`, the figure is 72% (inactive); as for `CCCCOc1ccc(C2c3c(-c4ccccc4O)n[nH]c3C(=O)N2Cc2ccncc2)cc1OC` (configuration not stated), 61% (inactive); as for `COc1cccc(NC(=O)CCNS(=O)(=O)c2ccc(Br)s2)c1`, 37% (active).
Turning to `O=C(COc1ccc2oc3c(c2c1)CCCC3)Nc1ccc(Cl)cc1`, the survival is 85% (inactive).
Take `COc1cccc(C(=O)Nc2nnc(S(=O)(=O)N3CCCc4ccccc43)s2)c1`: the survival is 18% (active).
As for `C=CCNC(=O)Cc1c(O)c2ccccc2[nH]c1=O`, the figure is 101% (inactive); as for `Cc1csc(N(C)C(=O)CSc2nnc(COc3cccc4ccccc34)o2)n1`, 56% (inactive).
As to `CC(C)OCCCNC(=O)c1c2c(nc3ccccc13)C(=O)N(C1CCCCC1)C2`, the survival is 25% (active).
Consider `CCOc1ccc(-c2c(C)nn3c(C)c(C(=O)Nc4cc(C)cc(C)c4)cnc23)cc1OCC`, for which the survival is 118% (inactive).
With `O=C1C2C3c4ccccc4C(c4ccccc43)C2C(=O)N1C(CO)(CO)CO` (configuration not stated), the survival is 102% (inactive).
Turning to `COc1ccc(CNCc2c(C(=O)O)c(C)n(Cc3ccccc3C)c2C)cc1OC`, the survival is 91% (inactive).
Under `COc1ccc(NC(=O)[C@@H](c2ccccc2)N2Cc3ccccc3C2=O)cc1OC` stands 62% (inactive); under `Cc1ccc(NC(=O)Cn2c(CCC(=O)O)ccc2-c2ccc(Cl)cc2)cc1`, 53% (inactive); under `Cc1ccc(C2Nc3ccccc3-n3c(-c4ccccc4)c4c(=O)n(C)c(=O)n(C)c4c32)o1` (configuration not stated), 59% (inactive).
On to `CC(C)OC(=O)CSc1n[nH]c(-c2cccnc2)n1`, for which the survival is 108% (inactive).
`CCC(=O)N1CCc2cc(Br)cc(S(=O)(=O)NCc3cccc(OC)c3)c21`: the survival was 58% (inactive).
Turning to `CCOC(=O)c1c(NC(C)=O)c2c3c(sc2n1Cc1cc(C)ccc1C)CCCC3`, the survival is 98% (inactive).
For the compound `CCCC(O)c1nc2ccccc2n1Cc1ccccc1OC` (configuration not stated), the survival is 105% (inactive).
Take `Fc1ccc(-c2cc(C(F)(F)F)nc(NCc3ccccc3)n2)cc1`: the survival is 85% (inactive).
As for `CC(=O)Nc1ccc(S(=O)(=O)Nc2cc(-c3cn4ccccc4n3)ccc2C)cc1`, the figure is 67% (inactive); as for `N#Cc1cccc(NC(=O)C2CCN(c3nc(-c4ccc(Cl)cc4)no3)CC2)c1`, 82% (inactive).
Under `Cc1c(Cl)cccc1NC(=O)CCN1C(=O)c2ccccc2Sc2ncccc21` stands 78% (inactive); under `O=C(COCc1cc(-c2ccc(F)cc2)on1)Nc1cc(Cl)cc(Cl)c1`, 144% (inactive); under `COc1ccc(/C=C(\C#N)c2nc3ccccc3c(=O)[nH]2)cc1OC`, 86% (inactive).
As for `Nc1nonc1-c1nc2ccccc2n1CCn1c(-c2nonc2N)nc2ccccc21`, the survival is 82% (inactive).
Turning to `COc1cccc(N2CCN(C(=O)c3cnc4c(-c5ccccc5)c(C)nn4c3C)CC2)c1`, the survival is 87% (inactive).
As to `COc1ccc(CCNC(=O)CCCn2c(=O)c3ccccc3n(CC(=O)Nc3cc(Cl)ccc3C)c2=O)cc1OC`, the survival was 69% (inactive).
For `CN(C)c1ccc(-c2nc(-c3ccccn3)no2)cc1[N+](=O)[O-]`, the survival was 42% (active).
Turning to `COC(=O)CSc1nc2cc3c(cc2cc1C#N)OCO3`, the survival is 97% (inactive).
As to `CCOc1ccc(CCNC(=O)c2cc3sc(CC)cc3n2C)cc1OCC`, the survival is 55% (inactive).
For `O=S(=O)(NCc1ccco1)c1ccc(-c2ccc(S(=O)(=O)NCc3ccco3)cc2)cc1`, the survival was 64% (inactive).
As for `CCN1CCN(c2cc(C)c3cc(NC(=O)c4cc(Cl)ccc4OC)ccc3n2)CC1`, the figure is 8% (active).
Under `Cc1nc(-c2ccccc2)cc(=O)[nH]1` stands 109% (inactive); under `Cc1ccc2cccc(NC(=O)c3ccc(-c4cccc(Cl)c4Cl)o3)c2n1`, 55% (inactive).
In the case of `CCOc1ccccc1NC(=O)c1c(NC(=O)c2ccccc2C)sc2c1CCC(C)C2` (configuration not stated), the survival is 65% (inactive).
As for `Cc1ccc(CNC(=O)c2c(O)nc3ccccn3c2=O)cc1`, the figure is 89% (inactive).
With `COc1cccc(N2CCN(c3nc4ccc(C(=O)c5ccccc5)cc4n4c(C)nnc34)CC2)c1`, the survival is 102% (inactive).
Under `COc1ccc(-n2c(=O)c3c4c(sc3n(Cc3cc(C)ccc3C)c2=O)CN(C(C)=O)CC4)c(OC)c1` stands 93% (inactive).
With `COc1ccc(-c2cc3ccc(O)c(CN4CCCC(C)C4)c3oc2=O)cc1` (configuration not stated), the survival is 79% (inactive).
For `Cc1nc(-c2ccccc2)sc1-c1ccc(SCC(=O)NCc2ccccc2)nn1`, the survival was 58% (inactive).
On to `Cc1cc(C)cc(NC(=O)N2CCN(C(=O)c3nsc4ccccc34)CC2)c1`, for which the survival was 88% (inactive).
As for `Cc1ccc(OCc2nc3ccccc3n2CC(C)C)cc1`, the figure is 1% (active); as for `Cc1cccc(OCc2nc(CC(=O)Nc3ccc(C)cc3C)cs2)c1`, 79% (inactive); as for `CCCCC1CCC(CCCC(C)CCC(=O)O)CC1` (configuration not stated), -4% (active).
